In PubChem BioAssay (NCATS):
Records with an inconclusive call do not appear. Active and inactive are the calls of the source. Unless noted, calls come from the whole dose curve; as a rule, active = well fitted curve in the direction sought with a large enough effect; inconclusive = small, poorly fitted or top-dose-only effect, or another doubt; inactive = no such curve, though single readings can be large; an effect the other way counts as inactive or inconclusive.

Assays:
[1] = system: Zika virus NS2B-NS3 protease (unlinked complex); test: Primary screen GU Rhodamine qHTS for Zika virus inhibitors: Unlinked NS2B-NS3 protease assay (AID 1347159); note: nearly all actives have a fitted effect of over 60% in size
Summary of the method: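 Percent inhibition came from the 15-min rise in Rhodamine110 fluorescence (1.5 microM substrate, ~15% conversion), normalized to no-inhibitor and no-enzyme wells and Hill-fitted. Unlinked protease, 25 nM, pH 8.0 Tris buffer; compounds up to 114 microM, 15-min preincubation.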

[2] = system: Zika virus NS2B-NS3 protease (linked construct); test: Primary screen NINDS Rhodamine qHTS for Zika virus inhibitors (AID 1347160); note: nearly all actives have a fitted effect of over 55% in size
Summary of the method: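 Rhodamine110-peptide cleavage (1.5 µM substrate) by 25 nM linked NS2B-NS3 enzyme at pH 8.0 (Tris, Tween 20), after 15 min RT preincubation with compounds; 15-min fluorescence change normalized to controls and Hill-fitted.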

[3] = target: Cytochrome P450 2C9 (Homo sapiens) (UniProt P11712); test: Cytochrome P450 family 2 subfamily C member 9 (CYP2C9) small molecule antagonists: luciferase biochemical (cell-free) qHTS assay (AID 1645842; active = well fitted curve in the direction sought with a large enough effect in the repeat runs; an effect the other way counts as inactive or inconclusive; note: nearly all actives have a fitted effect of over 55% in size)
Summary of the method: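 P450-Glo CYP2C9 system: proluciferin substrate with enzyme in mix containing 0.4% BSA, 10 min at room temperature, then NADPH regeneration solution added and incubated 1 h at 37C. Detection reagent stopped reaction; luminescence read after 20 min as RLU.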

[4] = target: Glutathione peroxidase 1 (Homo sapiens) (UniProt P07203); test: Primary qHTS Assay for Inhibitors of Recombinant Selenoprotein Glutathione Peroxidase 1 (GPX1) (AID 1845191); note: nearly all actives have a fitted effect of over 65% in size
Summary of the method: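 GR-coupled readout: NADPH consumption tracked by fluorescence, ex 340/em 450 nm, at t=0 and after 15 min at RT. Final mix 10 nM GPX1, 1 mM GSH, 0.5 mM CHP, 0.5 mM NADPH, 100 nM GR, 0.01% BSA, following 30 min enzyme–compound preincubation.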

[5] = target: Phospholipid hydroperoxide glutathione peroxidase GPX4 (Homo sapiens) (UniProt P36969); test: Primary qHTS Assay for Inhibitors of Recombinant Selenoprotein Glutathione Peroxidase 4 (GPX4) (AID 1845192); note: nearly all actives have a fitted effect of over 65% in size
Summary of the method: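 Steps: GPX4 plus compound, 30 min RT; add GR/GSH/NADPH master mix; start with cumene hydroperoxide; read 340/450 nm fluorescence at 0 and 15 min. Finals were 200 nM GPX4, 1 mM GSH, 0.5 mM CHP, 0.5 mM NADPH, 100 nM GR.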

[6] = target: Luciferin 4-monooxygenase (Photinus pyralis) (UniProt P08659); test: Primary firefly luciferase (FLuc) qHTS assay for identification of artifact compounds. (AID 1845220); conditions: outcome: dose series up to 54.1 µM unless noted; note: nearly all actives have a fitted effect of over 60% in size
Summary of the method: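 Enzymatic FLuc inhibition assay: compounds pre-exposed to luciferin/ATP (10 uM each) for 15 min, then purified P. pyralis enzyme at 10 nM added. Read-out: luminescence at 5 min.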

[7] = Primary fluorescence-based thiol-reactive (MSTI) qHTS assay for identification of artifact compounds. (AID 1845221);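 note: thiol-reactive compounds lower the probe fluorescence signal; nearly all actives have a fitted effect of over 65% in size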
Summary of the method: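 qHTS titration of compound; 4 uM MSTI, PBS pH 7.4, 2% DMSO; 1 h RT, dark; fluorescence 525/598 nm; normalized to Acetyl-MSTI and MSTI; 4-parameter Hill fit.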

[8] = system: Nanoluciferase (engineered Oplophorus gracilirostris luciferase); test: Primary Nanoluciferase (NLuc) qHTS assay for identification of artifact compounds. (AID 1845222);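 note: NLuc secreted into diluted conditioned medium of S16 cells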
Summary of the method: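 S16 cell supernatant NLuc, 1:55; cpds qHTS; 15 min RT dark; Nano-Glo substrate 1:100, 5 min; luminescence; Hill fit of % inhibition.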

C33A = test: Primary qHTS to identify gynecologic anti-cancer compounds using libraries of approved drugs and bioactive compounds (AID 1345084); conditions: Gynecologic cancer cell panel viability, ATPlite luminescence, 48 h; series mostly up to 57.5 µM; note: nearly all actives have a fitted effect of over 55% in size
Summary of the method: (§1)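 Cells, 1,000 per well, were allowed to settle for 16 h at 37 C before compound addition. Five concentrations were tested for 48 h, and viability was read by ATPlite luminescence after 15 min at room temperature.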

CAOV3 = test: as above; conditions: Gynecologic cancer cell panel viability, ATPlite luminescence, 48 h; series mostly up to 57.5 µM
Summary of the method: as §1

CASKI = test: as above; conditions: Gynecologic cancer cell panel viability, ATPlite luminescence, 48 h; series mostly up to 57.5 µM
Summary of the method: as §1

Es-2 = test: as above; conditions: Gynecologic cancer cell panel viability, ATPlite luminescence, 48 h; series mostly up to 57.5 µM
Summary of the method: as §1

Hek293T = test: as above; conditions: Gynecologic cancer cell panel viability, ATPlite luminescence, 48 h, control line for the selectivity index; series mostly up to 57.5 µM
Summary of the method: as §1

JEG-3 = test: as above; conditions: Gynecologic cancer cell panel viability, ATPlite luminescence, 48 h; series mostly up to 57.5 µM
Summary of the method: as §1

OV90 = test: as above; conditions: Gynecologic cancer cell panel viability, ATPlite luminescence, 48 h; series mostly up to 57.5 µM
Summary of the method: as §1

PA-1 = test: as above; conditions: Gynecologic cancer cell panel viability, ATPlite luminescence, 48 h; series mostly up to 57.5 µM
Summary of the method: as §1

SKOV3 = test: as above; conditions: Gynecologic cancer cell panel viability, ATPlite luminescence, 48 h; series mostly up to 57.5 µM
Summary of the method: as §1

Tov-21-G = test: as above; conditions: Gynecologic cancer cell panel viability, ATPlite luminescence, 48 h; series mostly up to 57.5 µM
Summary of the method: as §1

Tov112D = test: as above; conditions: Gynecologic cancer cell panel viability, ATPlite luminescence, 48 h; series mostly up to 57.5 µM
Summary of the method: as §1

[9] = target: Nuclear receptor subfamily 1 group I member 3 (Homo sapiens) (UniProt Q14994); test: Primary qHTS for antagonist of constitutive androstane receptor (CAR) against the NCATS DSHEA and TCM libraries (AID 1794836);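 note: HepG2 cells stably expressing hCAR with CYP2B6 luciferase reporter stimulated by CITCO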
Summary of the method: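 HepG2-CYP2B6-hCAR cells, attached 5 h, given compounds plus CITCO agonist […], incubated 24 h at 37 C. Luciferase luminescence read, multiplexed with CellTiter-Fluor viability (Ex/Em 405/540 nm).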

CRL-7250 = normal cell line; test: qHTS assay to identify novel small-molecules to repurpose for Merkel cell carcinoma treatment (AID 1296009); conditions: MCC and control cell lines, CellTiter-Glo viability, 72 h; series mostly up to 92 µM; note: nearly all actives have a fitted effect of over 60% in size
Summary of the method: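 Dose-response viability screen; 72 hr exposure at 37 degree celsius; CellTiter-Glo added, 10 min room temperature, luminescence read; RLUs scaled between no-cell and DMSO wells.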

Measured: Potency

Phospholipid hydroperoxide glutathione peroxidase GPX4 (Homo sapiens), sequence (P36969 whole entry, looked up): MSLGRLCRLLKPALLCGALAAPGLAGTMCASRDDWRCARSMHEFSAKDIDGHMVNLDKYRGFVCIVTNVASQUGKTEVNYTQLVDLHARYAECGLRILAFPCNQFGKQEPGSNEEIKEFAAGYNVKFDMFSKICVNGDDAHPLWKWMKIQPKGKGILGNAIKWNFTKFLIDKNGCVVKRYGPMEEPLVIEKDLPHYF
Glutathione peroxidase 1 (Homo sapiens), sequence (P07203 whole entry, looked up): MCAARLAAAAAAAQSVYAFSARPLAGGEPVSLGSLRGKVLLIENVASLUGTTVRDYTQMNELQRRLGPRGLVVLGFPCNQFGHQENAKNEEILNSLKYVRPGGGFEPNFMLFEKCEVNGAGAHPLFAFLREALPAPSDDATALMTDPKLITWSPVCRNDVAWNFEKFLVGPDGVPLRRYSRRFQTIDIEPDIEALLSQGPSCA
Cytochrome P450 2C9 (Homo sapiens), sequence (P11712 whole entry, looked up): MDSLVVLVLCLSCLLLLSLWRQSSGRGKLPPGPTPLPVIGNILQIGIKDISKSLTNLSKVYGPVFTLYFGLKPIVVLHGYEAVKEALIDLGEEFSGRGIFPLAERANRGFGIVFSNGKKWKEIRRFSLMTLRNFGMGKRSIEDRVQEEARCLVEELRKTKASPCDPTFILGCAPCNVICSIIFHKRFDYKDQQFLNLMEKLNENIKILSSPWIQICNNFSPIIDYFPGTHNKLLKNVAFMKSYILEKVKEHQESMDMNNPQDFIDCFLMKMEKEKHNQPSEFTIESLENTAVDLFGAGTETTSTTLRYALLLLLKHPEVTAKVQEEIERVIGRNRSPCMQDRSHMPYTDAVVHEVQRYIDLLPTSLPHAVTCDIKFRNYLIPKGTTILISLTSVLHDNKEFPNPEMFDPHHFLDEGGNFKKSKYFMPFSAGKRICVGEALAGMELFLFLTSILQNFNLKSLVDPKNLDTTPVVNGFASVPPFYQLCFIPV
Nuclear receptor subfamily 1 group I member 3 (Homo sapiens), sequence (Q14994 whole entry, looked up): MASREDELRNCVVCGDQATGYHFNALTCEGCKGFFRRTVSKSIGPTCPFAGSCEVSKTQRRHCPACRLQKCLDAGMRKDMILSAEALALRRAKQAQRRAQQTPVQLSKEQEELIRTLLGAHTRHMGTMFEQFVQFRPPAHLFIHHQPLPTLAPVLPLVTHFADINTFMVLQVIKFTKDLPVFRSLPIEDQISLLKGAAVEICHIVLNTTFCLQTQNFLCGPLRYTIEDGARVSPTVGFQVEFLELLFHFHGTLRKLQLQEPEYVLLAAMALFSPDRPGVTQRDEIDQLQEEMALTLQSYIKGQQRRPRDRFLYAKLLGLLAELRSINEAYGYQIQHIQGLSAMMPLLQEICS

FC(F)(F)c1ccc(N2CCNCC2)nc1Cl
not listed: [9] | CRL-7250
inactive: all other assays above

CC(=O)O[C@@H]1C[C@@H](C)[C@](O)(CCC2=CC(=O)OC2)[C@@]2(C)CCCC(C)(C)C12 (stereo partly specified)
inactive: [9] | CRL-7250
